The results in this text go back to PubChem BioAssay (NCI).

The panel holds about 83,000 compounds, 20% with a hit somewhere; the sample as a whole holds those more often.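 Single-dose data. Exposure time 48 hours. Values below 10 considered active.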 Values without a mark were called inactive. The source made the active and inactive calls.

What all share (assay): NCI-60 one-dose screen, 48 h (100 = growth as untreated, 0 = no growth, -100 = all killed)
In one experiment the test system is NCI-H23 lung. The note with it: 10 µM unless noted.
The test system of another experiment is NCI-H226 lung. The note with it: 10 µM unless noted.
A further experiment concerns NCI-H322M lung. The note with it: 10 µM unless noted.
In a further experiment the test system is HOP-62 NSCLC. The note with it: 10 µM unless noted.
The next experiment deals with NCI-H460 lung. To be noted: 10 µM unless noted.
The next experiment has as its system HOP-92 NSCLC. To be noted: 10 µM unless noted.
A further experiment concerns NCI-H522 lung. The note with it: 10 µM unless noted.
A further experiment deals with A549/ATCC NSCLC. The note with it: 10 µM unless noted.
The test system of another experiment is 786-0 renal. To be noted: 10 µM unless noted.
A further experiment has as its system COLO 205 colon. The note with it: 10 µM unless noted.
For the next experiment, the system named is DU-145 prostate. To be noted: 10 µM unless noted.
Another experiment concerns K-562 leukemia. To be noted: 10 µM unless noted.
The subject of a further experiment is MALME-3M melanoma. To be noted: 10 µM unless noted.
A further experiment has as its system MDA-MB-231 breast. To be noted: 10 µM unless noted.
A further experiment has as its system RXF 393 renal. The note with it: 10 µM unless noted.
For a further experiment, the system named is SF-268 CNS. To be noted: 10 µM unless noted.
A further experiment has as its system SF-295 CNS. The note with it: 10 µM unless noted.
Another experiment relates to SF-539 CNS. To be noted: 10 µM unless noted.
Another experiment concerns UACC-257 melanoma. The note with it: 10 µM.
A further experiment deals with M14 melanoma. To be noted: 10 µM unless noted.

As to `Cn1cc(C=O)c2ccccc21`, the growth with NCI-H23 lung was 96.4%; in the experiment on NCI-H226 lung, 95.2%; in the experiment with NCI-H322M lung, 97.8%; with HOP-62 NSCLC, 95.9%; in the experiment with NCI-H460 lung, 104%; in the experiment with HOP-92 NSCLC, 87.6%. The growth is 98.3% in the experiment with NCI-H522 lung; 104% in the experiment on A549/ATCC NSCLC; 99.2% in the experiment with 786-0 renal; 104% with COLO 205 colon; 111% in the experiment on DU-145 prostate; 95.4% in the experiment on K-562 leukemia. For the same compound, the growth in the experiment with MALME-3M melanoma was 87.9%; in the experiment on MDA-MB-231 breast it was 104%; in the experiment with RXF 393 renal, 105%; in the experiment on SF-268 CNS, 101%; in the experiment on SF-295 CNS, 107%; in the experiment with SF-539 CNS it was 97.6%. Further, the growth is 105% in the experiment with UACC-257 melanoma and 103% in the experiment on M14 melanoma.

Turning to `COC1=CC(c2ccc[nH]2)=N/C1=C\c1[nH]c(C)c(C(=O)CCC(=O)Oc2ccc3c(c2)CCC2C3CC[C@]3(C)[C@@H](O)CC[C@@H]23)c1C` (stereo not given in full), the growth is 18.4% with NCI-H23 lung; 15.5% in the experiment on NCI-H226 lung; 42.7% with NCI-H322M lung; 12.4% with HOP-62 NSCLC; 1.58% (active) in the experiment with NCI-H460 lung; -45.2% (active) in the experiment with HOP-92 NSCLC. In addition, the growth is -58.9% (active) in the experiment on NCI-H522 lung; -10.9% (active) with A549/ATCC NSCLC; -46.3% (active) in the experiment on 786-0 renal; 31.5% in the experiment on COLO 205 colon; 0.722% (active) in the experiment with DU-145 prostate; -18% (active) in the experiment on K-562 leukemia. Also, the growth in the experiment with MALME-3M melanoma is 9.7% (active); in the experiment with MDA-MB-231 breast, -64.2% (active); in the experiment with RXF 393 renal it was -6.4% (active); in the experiment with SF-268 CNS, 3.8% (active); in the experiment with SF-295 CNS, 20.3%; with SF-539 CNS, -18.9% (active). In addition, the growth with UACC-257 melanoma is 82.4%; with M14 melanoma it was -50.8% (active).

With `C=C1C(=O)O[C@H]2[C@H](O)[C@@H](C)CCC/C(C)=C/CC[C@@]3(C)O[C@@H]3C[C@@H]12`, the growth in the experiment on NCI-H23 lung was 95.3%; in the experiment with NCI-H226 lung, 80.9%; in the experiment on NCI-H322M lung, 81%; in the experiment with HOP-62 NSCLC, 96.3%; with NCI-H460 lung it was 91.4%; in the experiment with HOP-92 NSCLC, 58%. For the same compound, the growth was -17.3% (active) in the experiment with NCI-H522 lung; 80.7% in the experiment with A549/ATCC NSCLC; 93.7% in the experiment on 786-0 renal; 90.7% in the experiment with COLO 205 colon; 99.4% in the experiment with DU-145 prostate; 79.2% in the experiment with K-562 leukemia. The growth is 72% with MALME-3M melanoma; 77.9% with MDA-MB-231 breast; 53.1% with RXF 393 renal; 96.1% with SF-268 CNS; 89.4% with SF-295 CNS; 84.2% with SF-539 CNS. Besides, the growth is 56.9% in the experiment on UACC-257 melanoma and 92.8% in the experiment on M14 melanoma.

For `COc1cccc(/C=C/C(=O)c2sc(Nc3ccc(O)cc3)nc2C)c1`, the growth in the experiment with NCI-H23 lung was 92.3%; in the experiment with NCI-H226 lung, 107%; in the experiment with NCI-H322M lung it was 93.5%; in the experiment on HOP-62 NSCLC, 107%; in the experiment on NCI-H460 lung it was 105%; with HOP-92 NSCLC, 107%. Besides, the growth is 24.9% with NCI-H522 lung; 88.2% in the experiment with A549/ATCC NSCLC; 80.2% in the experiment with 786-0 renal; 115% with COLO 205 colon; 94.9% with DU-145 prostate; 79.1% in the experiment on K-562 leukemia. The growth is 95% in the experiment on MALME-3M melanoma; 105% in the experiment on MDA-MB-231 breast; 84.6% with RXF 393 renal; 61.2% in the experiment with SF-268 CNS; 104% in the experiment on SF-295 CNS; 74.5% in the experiment with SF-539 CNS. In addition, the values for the growth in the experiment with UACC-257 melanoma and in the experiment on M14 melanoma were 85% and 95.4%, respectively.

Regarding `COc1cc(OC)c(C(=O)/C=C/c2ccc(C(F)(F)F)cc2)c(OC)c1`, the growth with NCI-H23 lung is 42.3%; in the experiment on NCI-H226 lung, 64.7%; with NCI-H322M lung, 62%; in the experiment with HOP-62 NSCLC it was 55.1%; with NCI-H460 lung, 23.1%; with HOP-92 NSCLC, 96.8%. For the same compound, the growth with NCI-H522 lung was 28.8%; in the experiment on A549/ATCC NSCLC, 53.5%; in the experiment with 786-0 renal, 45.4%; in the experiment with COLO 205 colon it was 86.9%; in the experiment on DU-145 prostate, 11.9%; with K-562 leukemia it was 32.3%. Further, the growth was 75.3% in the experiment with MALME-3M melanoma; 59.7% in the experiment with MDA-MB-231 breast; 41.1% with RXF 393 renal; 55.9% with SF-268 CNS; 69.9% with SF-295 CNS; 68.7% in the experiment on SF-539 CNS. Besides, the growth was 62.5% with UACC-257 melanoma and 59% in the experiment on M14 melanoma.

For `COc1cc(C(=O)OCCCCCCCCCCC[P+](c2ccccc2)(c2ccccc2)c2ccccc2)ccc1O`, the growth was -18.2% (active) with NCI-H23 lung; 27.9% in the experiment with NCI-H226 lung; 1.65% (active) with NCI-H322M lung; -83.8% (active) in the experiment with HOP-62 NSCLC; -10.6% (active) with NCI-H460 lung; -49.5% (active) with HOP-92 NSCLC. Also, the growth is -50.3% (active) with NCI-H522 lung; -8.01% (active) in the experiment with A549/ATCC NSCLC; 5.62% (active) with 786-0 renal; -84.1% (active) in the experiment with COLO 205 colon; 10.6% in the experiment on DU-145 prostate; -37.8% (active) in the experiment on K-562 leukemia. Also, the growth is -77.4% (active) in the experiment with MALME-3M melanoma; -69.4% (active) in the experiment on MDA-MB-231 breast; -53.4% (active) in the experiment with RXF 393 renal; -74.3% (active) with SF-268 CNS; -31.9% (active) in the experiment with SF-295 CNS; -57.3% (active) in the experiment with SF-539 CNS. Also, the results for the growth in the experiment with UACC-257 melanoma and with M14 melanoma were -21.6% (active) and -24.5% (active), respectively.

With `C=CCOc1cccc(/C=C/C(=O)c2sc(Nc3cccnc3)nc2C)c1`, the growth with NCI-H23 lung is 94.1%; with NCI-H226 lung, 86.1%; in the experiment with NCI-H322M lung, 77.6%; with HOP-62 NSCLC it was 68.2%; in the experiment with NCI-H460 lung, 81.2%; in the experiment on HOP-92 NSCLC it was 74.7%. Further, the growth in the experiment on NCI-H522 lung was 65.9%; in the experiment on A549/ATCC NSCLC, 70.9%; in the experiment with 786-0 renal, 51.7%; in the experiment on COLO 205 colon it was 91.3%; in the experiment on DU-145 prostate it was 38.4%; in the experiment with K-562 leukemia, 28.9%. Besides, the growth is 94.6% with MALME-3M melanoma; 95.4% in the experiment with MDA-MB-231 breast; 83.5% in the experiment with RXF 393 renal; 81.7% with SF-268 CNS; 88.5% in the experiment on SF-295 CNS; 76.7% in the experiment on SF-539 CNS. Also, the growth in the experiment with UACC-257 melanoma is 97.2%; in the experiment with M14 melanoma it was 71.2%.

`CCN(CC)CCCC(C)N=c1cc(Nc2cc(=NC(C)CCCN(CC)CC)c3cc(OC)ccc3o2)oc2ccc(OC)cc12` (stereo not given): the growth was -43.3% (active) in the experiment on NCI-H23 lung; 2.33% (active) in the experiment on NCI-H226 lung; -38.4% (active) with NCI-H322M lung; -41.6% (active) in the experiment on HOP-62 NSCLC; -38.7% (active) with NCI-H460 lung; -29.9% (active) in the experiment with HOP-92 NSCLC. The growth in the experiment with NCI-H522 lung was -78.6% (active); in the experiment on A549/ATCC NSCLC it was -48.6% (active); in the experiment on 786-0 renal, -7.34% (active); with COLO 205 colon, -96.2% (active); in the experiment with DU-145 prostate, 2.37% (active); with K-562 leukemia, -38.4% (active). The growth in the experiment on MALME-3M melanoma was -80.1% (active); in the experiment with MDA-MB-231 breast, -51.7% (active); in the experiment on RXF 393 renal, -68.4% (active); in the experiment on SF-268 CNS it was -32.1% (active); in the experiment with SF-295 CNS it was -9.83% (active); with SF-539 CNS it was -90.2% (active). For the same compound, the growth in the experiment with UACC-257 melanoma is -79.1% (active); with M14 melanoma, -87.9% (active).
